# Source: PubChem BioAssay (NCATS)
# Results filed as inconclusive are left out. Where a call stands in place of a potency, no number is given. Values without a mark were called inactive. Activity calls are given as the source filed them. Calls come from the whole dose curve; as a rule, active = well fitted curve in the direction sought with a large enough effect; inconclusive = small, poorly fitted or top-dose-only effect, or another doubt; inactive = no such curve, though single readings can be large; an effect the other way counts as inactive or inconclusive.
# Tests used:
# [1] = biological target: Rap guanine nucleotide exchange factor 3 (Homo sapiens) (UniProt O95398); assay: Confirmatory qHTS for antagonist of cAMP-regulated guanine nucleotide exchange factor 3 (EPAC1) (AID 1645880); conditions: EPAC1 Rap1B-BODIPY-GDP exchange, fluorescence; activity, negative = inhibition: at 115 µM (top of the series); note: nearly all actives have a fitted effect of over 55% in size; note: potency is the fitted concentration of half-maximal effect
# Summary of the method: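 Released BODIPY-GDP fluoresces less than Rap1-bound BODIPY-GDP; the signal is followed at 480/540 nm at 5-min intervals over 30 min, after 5 min at room temperature. Reactions contain 100 nM EPAC1, 250 nM RAP1B-BODIPY-GDP and 50 uM GDP; results are normalized to ATA and DMSO.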
# [2] = biological target: Rap guanine nucleotide exchange factor 3 (Homo sapiens) (UniProt O95398); assay: Confirmatory qHTS for agonist of cAMP-regulated guanine nucleotide exchange factor 3 (EPAC1) (AID 1645881); conditions: EPAC1 Rap1B BODIPY-GDP exchange fluorescence; series mostly up to 154 µM;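 note: EPAC1 catalysed release of BODIPY-GDP from Rap1B seen as fluorescence loss; nearly all actives have a fitted effect of over 75% in size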
# [3] = biological target: Rap guanine nucleotide exchange factor 4 (Homo sapiens) (UniProt Q8WZA2); assay: Confirmatory qHTS for agonist of cAMP-regulated guanine nucleotide exchange factor 4 (EPAC2) (AID 1645884); conditions: EPAC2 GEF activity, Rap1B-BODIPY-GDP fluorescence; series mostly up to 154 µM;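 note: nucleotide exchange releases bodipy-GDP from Rap1 and this lowers its fluorescence; nearly all actives have a fitted effect of over 65% in size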
# [4] = biological target: Rap guanine nucleotide exchange factor 4 (Homo sapiens) (UniProt Q8WZA2); assay: Confirmatory qHTS for antagonist of cAMP-regulated guanine nucleotide exchange factor 4 (EPAC2) (AID 1645885); conditions: EPAC2 Rap1B-BODIPY-GDP exchange fluorescence, biochemical; series mostly up to 12.7 µM; note: nearly all actives have a fitted effect of over 25% in size; note: potency is the fitted concentration of half-maximal effect
# [5] = biological target: Rap guanine nucleotide exchange factor 3 (Homo sapiens) (UniProt O95398); assay: Counterscreen qHTS for antagonist of cAMP-regulated guanine nucleotide exchange factor 3 (EPAC1) (AID 1645888); conditions: Rap1B-BODIPY-GDP nucleotide exchange, fluorescence; series mostly up to 154 µM
# Summary of the method: (§1)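 Rap1B–BODIPY-GDP (250 nM) with 50 uM GDP; compounds pin-transferred to 9.74 nM–152 uM final (activator) or from 7.32 nM upwards (inhibitor). Fluorescence Ex/Em 480/540 nm read at 5 and 30 min, then after adding cAMP or buffer, at room temperature.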
# [6] = biological target: Rap guanine nucleotide exchange factor 3 (Homo sapiens) (UniProt O95398); assay: Counterscreen qHTS for agonist of cAMP-regulated guanine nucleotide exchange factor 3 (EPAC1) (AID 1645889); conditions: EPAC1 Rap1B-BODIPY-GDP exchange, fluorescence; series mostly up to 154 µM; note: nearly all actives have a fitted effect of over 40% in size
# Summary of the method: as §1
# Chain of Rap guanine nucleotide exchange factor 3 (Homo sapiens) (O95398 whole entry, looked up): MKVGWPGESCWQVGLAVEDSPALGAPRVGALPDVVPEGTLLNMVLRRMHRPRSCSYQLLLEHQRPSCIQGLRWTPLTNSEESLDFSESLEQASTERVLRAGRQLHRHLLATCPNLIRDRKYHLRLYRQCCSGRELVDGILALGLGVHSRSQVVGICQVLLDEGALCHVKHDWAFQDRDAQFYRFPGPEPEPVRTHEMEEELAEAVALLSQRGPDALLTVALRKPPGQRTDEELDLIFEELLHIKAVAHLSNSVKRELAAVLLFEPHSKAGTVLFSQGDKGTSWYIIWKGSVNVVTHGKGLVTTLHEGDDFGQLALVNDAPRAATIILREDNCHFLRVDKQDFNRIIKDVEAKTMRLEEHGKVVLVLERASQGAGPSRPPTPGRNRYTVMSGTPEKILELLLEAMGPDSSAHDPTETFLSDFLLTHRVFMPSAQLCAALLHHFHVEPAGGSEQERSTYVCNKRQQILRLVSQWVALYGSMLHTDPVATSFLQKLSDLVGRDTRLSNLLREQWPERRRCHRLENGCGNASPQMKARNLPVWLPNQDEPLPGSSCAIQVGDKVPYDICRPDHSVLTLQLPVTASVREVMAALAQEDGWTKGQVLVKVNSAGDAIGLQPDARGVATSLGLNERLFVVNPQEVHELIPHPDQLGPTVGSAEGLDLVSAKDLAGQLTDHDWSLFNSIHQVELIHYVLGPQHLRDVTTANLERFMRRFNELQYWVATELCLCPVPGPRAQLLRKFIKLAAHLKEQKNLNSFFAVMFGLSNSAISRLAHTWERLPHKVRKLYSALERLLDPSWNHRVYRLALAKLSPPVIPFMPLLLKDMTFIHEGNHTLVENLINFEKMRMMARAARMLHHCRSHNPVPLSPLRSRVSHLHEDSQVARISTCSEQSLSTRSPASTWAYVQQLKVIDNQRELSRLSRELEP
# Chain of Rap guanine nucleotide exchange factor 4 (Homo sapiens) (Q8WZA2 whole entry, looked up): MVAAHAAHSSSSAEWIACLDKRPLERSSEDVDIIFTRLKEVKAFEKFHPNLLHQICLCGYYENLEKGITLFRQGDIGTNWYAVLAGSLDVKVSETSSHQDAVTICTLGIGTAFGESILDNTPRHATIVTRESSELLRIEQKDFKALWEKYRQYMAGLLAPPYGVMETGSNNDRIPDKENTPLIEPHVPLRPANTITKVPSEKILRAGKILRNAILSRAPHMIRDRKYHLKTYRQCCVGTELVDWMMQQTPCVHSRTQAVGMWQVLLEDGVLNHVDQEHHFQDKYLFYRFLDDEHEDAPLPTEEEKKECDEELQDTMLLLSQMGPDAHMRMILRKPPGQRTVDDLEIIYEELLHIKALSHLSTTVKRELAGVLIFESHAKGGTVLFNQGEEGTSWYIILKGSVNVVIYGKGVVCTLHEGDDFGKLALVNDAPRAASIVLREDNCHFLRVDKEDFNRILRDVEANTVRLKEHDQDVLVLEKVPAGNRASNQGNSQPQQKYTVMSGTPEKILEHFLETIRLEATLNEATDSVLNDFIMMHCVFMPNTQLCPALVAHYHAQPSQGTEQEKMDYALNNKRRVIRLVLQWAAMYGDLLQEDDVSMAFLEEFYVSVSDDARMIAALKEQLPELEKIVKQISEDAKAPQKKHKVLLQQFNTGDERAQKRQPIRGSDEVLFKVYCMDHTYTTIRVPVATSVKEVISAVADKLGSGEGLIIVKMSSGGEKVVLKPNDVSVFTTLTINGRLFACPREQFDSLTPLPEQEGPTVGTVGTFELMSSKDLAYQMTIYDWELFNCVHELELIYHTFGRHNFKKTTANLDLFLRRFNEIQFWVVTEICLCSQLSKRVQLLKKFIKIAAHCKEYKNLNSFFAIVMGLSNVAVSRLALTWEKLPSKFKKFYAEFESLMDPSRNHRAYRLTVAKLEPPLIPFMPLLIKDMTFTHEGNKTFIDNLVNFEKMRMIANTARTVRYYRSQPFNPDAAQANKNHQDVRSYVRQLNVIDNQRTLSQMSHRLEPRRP
Compound,Potency [1],Potency [2],activation [3],Potency [4],"activity change, negative = inhibition [5]",activation [6],Potency [3],Potency [5],Potency [6]
O=S(=O)(N/N=C/c1cccnc1)c1ccc(Cl)c(Cl)c1,inactive,inactive,"4.19% [at 17.1 µM, percent relative to cAMP agonist control]",inactive,-14.7% [at 30.8 µM],6.45% [at 30.8 µM],,,
COc1cccc2c1Oc1ncccc1N(C(=O)CCC(=O)NCc1cccc(C)c1)C2,inactive,inactive,,inactive,,,inactive,inactive,inactive
CC(=O)NNC(=O)c1sc(=S)n2c1[nH]c(=O)c1sccc12,37.9 µM (active),inactive,,inactive,,,inactive,inactive,inactive
CCOC(=O)C1=CCN(S(=O)(=O)c2ccc(C)cc2)C1c1cccc(Cl)c1 (stereo not drawn),inactive,inactive,,inactive,,,inactive,inactive,inactive
CCc1ccc(C(=O)c2cn(CC(=O)Nc3cccc(OC)c3)c3ccc(OC)cc3c2=O)cc1,53.6 µM (active),inactive,,inactive,,,inactive,inactive,inactive
COc1ccc(CCNC2CC(=O)N(CCc3ccc(OC)c(OC)c3)C2=O)cc1 (stereo not drawn),inactive,inactive,"4.7% [at 17.1 µM, percent relative to cAMP agonist control]",inactive,-1.61% [at 30.8 µM],8.52% [at 30.8 µM],,,
Cc1onc(-c2c(Cl)cccc2Cl)c1COC(=O)c1ccc(Cl)cc1,inactive,inactive,,inactive,,,inactive,inactive,inactive
CCOc1cc(/C=C2\SC(=S)N(NS(=O)(=O)c3ccc(C)cc3)C2=O)ccc1O,19 µM (active),inactive,,inactive,,,inactive,inactive,inactive
O=C1NC(=S)S/C1=C\c1coc2ccc(O)cc2c1=O,39.8 µM (active),inactive,"11% [at 17.1 µM, percent relative to cAMP agonist control]",inactive,-13.4% [at 30.8 µM],-0.252% [at 30.8 µM],,,
CCc1nnc(NC(=O)c2ccc(-c3cccc(C(F)(F)F)c3)o2)s1,inactive,inactive,"4.04% [at 17.1 µM, percent relative to cAMP agonist control]",inactive,7.54% [at 30.8 µM],26.6% [at 30.8 µM],,,
O=C(O)C(c1ccccc1)N1C(=O)/C(=C/c2cccs2)SC1=S (stereo not drawn),39.8 µM (active),inactive,"2.04% [at 17.1 µM, percent relative to cAMP agonist control]",inactive,-23.4% [at 30.8 µM],6.75% [at 30.8 µM],,,
CC1CCCN(C(=O)c2cccc(S(=O)(=O)Nc3cc(C(F)(F)F)ccc3Cl)c2)C1 (stereo not drawn),21.3 µM (active),inactive,,26.9 µM (active),,,inactive,inactive,inactive
NC(=O)c1ccsc1NC(=O)CS(=O)(=O)c1ccc(F)cc1,inactive,inactive,,inactive,,,inactive,inactive,inactive
O=C(CC(=O)NC1CCCCC1)N/N=C/c1ccc(Cl)cc1,inactive,inactive,,inactive,,,inactive,inactive,inactive
COc1ccc(-n2c(SCC(=O)Nc3ccccc3OC)nc(O)cc2=O)cc1,inactive,inactive,"4.67% [at 17.1 µM, percent relative to cAMP agonist control]",inactive,-3.75% [at 30.8 µM],2.02% [at 30.8 µM],,,
CC1CCc2c(sc3nc(SCC(=O)O)n(-c4ccccc4)c(=O)c23)C1 (stereo not drawn),inactive,inactive,"-2.98% [at 17.1 µM, percent relative to cAMP agonist control]",inactive,-13.5% [at 30.8 µM],5.5% [at 30.8 µM],,,
CC(C)(C)N(NC(=O)Nc1ccc(F)cc1)C(=O)c1ccccc1,inactive,inactive,"0.121% [at 17.1 µM, percent relative to cAMP agonist control]",inactive,-14.2% [at 30.8 µM],0.382% [at 30.8 µM],,,
Cc1[nH]n(-c2ncc(-c3ccccc3)s2)c(=O)c1C(c1ccc(Cl)cc1)C(C#N)C#N (stereo not drawn),22.4 µM (active),inactive,"-0.2% [at 17.1 µM, percent relative to cAMP agonist control]",inactive,-10.4% [at 30.8 µM],13% [at 30.8 µM],,,
